The campaign covered roughly 5,500 compounds. About 2,000 (36%) were called active. Inconclusive results (about 18%) are left out. Rule as the data show it: active = normalized growth mostly below about 0.91 (no sharp cut-off); inconclusive = no clear call, values can overlap the other calls; inactive = mostly above about 0.92. This is one part of the list.
Assay: chemical genetic growth profiling, strain panel (AID 1159580);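 also: tested at 20 µM; growth read once vehicle control cultures reached saturation at 30 °C; 1 = growth at the plate median or of vehicle wells; lower values mean less growth of the strain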
Settings: growth OD

Measured: normalized growth

COc1cc2cc[n+]3cc4c(OC)c(OC)ccc4cc3c2cc1OC
inactive: S. cerevisiae deletion strains, locus YJR075W, strain HOC1, active compounds read low 0.979 | S. cerevisiae deletion strains, locus YKL009W, strain mrt4, active compounds read low 0.965 | S. cerevisiae deletion strains, locus YKL068W, active compounds read low 0.963 | S. cerevisiae deletion strains, locus YKL085W, strain MDH1 (second series), active compounds read low 0.992 | S. cerevisiae deletion strains, locus YKL085W, strain MDH1, active compounds read low 0.992 | S. cerevisiae deletion strains, locus YKL160W, strain elf1, active compounds read low 0.976 | S. cerevisiae deletion strains, locus YKL190W, strain CNB1, active compounds read low 0.982 | S. cerevisiae deletion strains, locus YKR001C, strain vps1, active compounds read low 0.99 | S. cerevisiae deletion strains, locus YKR026C, strain gcn3, active compounds read low 0.985 | S. cerevisiae deletion strains, locus YKR091W, strain srl3, active compounds read low 0.976 | S. cerevisiae deletion strains, locus YLL001W, strain dnm1, active compounds read low 0.965 | S. cerevisiae deletion strains, locus YLL026W, active compounds read low 0.97 | S. cerevisiae deletion strains, locus YLL041C, strain sdh2, active compounds read low 0.99 | S. cerevisiae deletion strains, locus YLR027C, strain aat2, active compounds read low 0.962 | S. cerevisiae deletion strains, locus YLR039C, strain RIC1, active compounds read low 0.938 | S. cerevisiae deletion strains, locus YLR058C, strain SHM2, active compounds read low 0.985 | S. cerevisiae deletion strains, locus YLR102C, strain apc9, active compounds read low 0.959 | S. cerevisiae deletion strains, locus YLR113W, strain HOG1, active compounds read low 1.02 | S. cerevisiae deletion strains, locus YLR221C, strain rsa3, active compounds read low 0.968 | S. cerevisiae deletion strains, locus YLR258W, strain gsy2, active compounds read low 0.993 | S. cerevisiae deletion strains, locus YLR262C, strain YPT6 (second series), active compounds read low 1.01 | S. cerevisiae deletion strains, locus YLR262C, strain YPT6, active compounds read low 0.926 | S. cerevisiae deletion strains, locus YLR268W, strain sec22, active compounds read low 1 | S. cerevisiae deletion strains, locus YLR320W, strain mms22, active compounds read low 0.979 | S. cerevisiae deletion strains, locus YLR330W, strain CHS5, active compounds read low 0.977 | S. cerevisiae deletion strains, locus YLR342W, strain FKS1 (second series), active compounds read low 0.96 | S. cerevisiae deletion strains, locus YLR342W, strain FKS1, active compounds read low 0.981 | S. cerevisiae deletion strains, locus YLR357W, strain rsc2, active compounds read low 0.95 | S. cerevisiae deletion strains, locus YLR370C, strain arc18, active compounds read low 0.981 | S. cerevisiae deletion strains, locus YLR371W, strain rom2, active compounds read low 0.952 | S. cerevisiae deletion strains, locus YLR384C, strain iki3, active compounds read low 0.977 | S. cerevisiae deletion strains, locus YLR418C, strain cdc73, active compounds read low 1 | S. cerevisiae deletion strains, locus YML016C, strain PPZ1, active compounds read low 0.985 | S. cerevisiae deletion strains, locus YML032C, strain rad52, active compounds read low 0.955 | S. cerevisiae deletion strains, locus YML120C, strain ndi1, active compounds read low 0.978 | S. cerevisiae deletion strains, locus YML124C, strain tub3, active compounds read low 0.985 | S. cerevisiae deletion strains, locus YMR058W, strain fet3, active compounds read low 0.973 | S. cerevisiae deletion strains, locus YMR078C, strain ctf18, active compounds read low 0.986 | S. cerevisiae deletion strains, locus YMR125W, strain sto1, active compounds read low 0.938 | S. cerevisiae deletion strains, locus YMR129W, active compounds read low 0.987 | S. cerevisiae deletion strains, locus YMR205C, strain PFK2, active compounds read low 0.961 | S. cerevisiae deletion strains, locus YMR223W, strain ubp8, active compounds read low 0.97 | S. cerevisiae deletion strains, locus YMR231W, strain pep5, active compounds read low 0.988 | S. cerevisiae deletion strains, locus YMR263W, strain SAP30, active compounds read low 0.988 | S. cerevisiae deletion strains, locus YMR307W, strain GAS1, active compounds read low 1.1 | S. cerevisiae deletion strains, locus YNL067W, strain RPL9B, active compounds read low 0.982 | S. cerevisiae deletion strains, locus YNL071W, strain lat1, active compounds read low 0.988 | S. cerevisiae deletion strains, locus YNL128W, strain TEP1, active compounds read low 0.995 | S. cerevisiae deletion strains, locus YNL153C, strain GIM3, active compounds read low 0.999 | S. cerevisiae deletion strains, locus YNL183C, strain NPR1, active compounds read low 0.95 | S. cerevisiae deletion strains, locus YNL209W, strain ssb2, active compounds read low 0.982 | S. cerevisiae deletion strains, locus YNL233W, strain BNI4, active compounds read low 1 | S. cerevisiae deletion strains, locus YNL248C, strain rpa49, active compounds read low 0.968 | S. cerevisiae deletion strains, locus YNL250W, strain rad50, active compounds read low 0.968 | S. cerevisiae deletion strains, locus YNL271C, strain bni1, active compounds read low 0.975 | S. cerevisiae deletion strains, locus YNL298W, strain CLA4, active compounds read low 0.984 | S. cerevisiae deletion strains, locus YNL307C, strain MCK1, active compounds read low 0.985 | S. cerevisiae deletion strains, locus YNL322C, strain KRE1 (second series), active compounds read low 0.959 | S. cerevisiae deletion strains, locus YNL322C, strain KRE1, active compounds read low 0.98 | S. cerevisiae deletion strains, locus YNR049C, strain mso1, active compounds read low 0.972 | S. cerevisiae deletion strains, locus YNR052C, strain pop2, active compounds read low 0.98 | S. cerevisiae deletion strains, locus YOL006C, strain TOP1, active compounds read low 1.02 | S. cerevisiae deletion strains, locus YOL012C, strain htz1 0.901 | S. cerevisiae deletion strains, locus YOL147C, strain pex11, active compounds read low 0.988 | S. cerevisiae deletion strains, locus YOR001W, strain rrp6, active compounds read low 0.987 | S. cerevisiae deletion strains, locus YOR061W, strain CKA2, active compounds read low 0.98 | S. cerevisiae deletion strains, locus YOR069W, strain VPS5, active compounds read low 0.993 | S. cerevisiae deletion strains, locus YOR070C, strain gyp1, active compounds read low 0.984 | S. cerevisiae deletion strains, locus YOR080W, strain dia2, active compounds read low 0.965 | S. cerevisiae deletion strains, locus YOR083W, strain WHI5, active compounds read low 0.964 | S. cerevisiae deletion strains, locus YOR106W, strain vam3, active compounds read low 0.998 | S. cerevisiae deletion strains, locus YOR136W, strain idh2, active compounds read low 0.986 | S. cerevisiae deletion strains, locus YOR144C, strain elg1, active compounds read low 0.983 | S. cerevisiae deletion strains, locus YOR184W, strain ser1, active compounds read low 0.933 | S. cerevisiae deletion strains, locus YOR231W, strain MKK1, active compounds read low 1.03 | S. cerevisiae deletion strains, locus YOR265W, strain rbl2, active compounds read low 0.989 | S. cerevisiae deletion strains, locus YOR270C, strain vph1, active compounds read low 0.937 | S. cerevisiae deletion strains, locus YOR290C, strain snf2, active compounds read low 0.946 | S. cerevisiae deletion strains, locus YOR316C, strain cot1, active compounds read low 0.988 | S. cerevisiae deletion strains, locus YPL051W, strain arl3, active compounds read low 0.997 | S. cerevisiae deletion strains, locus YPL055C, strain LGE1, active compounds read low 0.984 | S. cerevisiae deletion strains, locus YPL078C, strain atp4, active compounds read low 0.986 | S. cerevisiae deletion strains, locus YPL106C, strain sse1, active compounds read low 0.953 | S. cerevisiae deletion strains, locus YPL240C, strain hsp82, active compounds read low 0.982 | S. cerevisiae deletion strains, locus YPL256C, strain CLN2, active compounds read low 1.03 | S. cerevisiae deletion strains, locus YPR119W, strain clb2, active compounds read low 0.979 | S. cerevisiae deletion strains, locus YPR141C, strain kar3, active compounds read low 0.988 | S. cerevisiae deletion strains, locus YPR163C, strain tif3, active compounds read low 0.988 | S. cerevisiae deletion strains, locus YPR167C, strain met16, active compounds read low 0.984 | S. cerevisiae deletion strains, strain wtn01, active compounds read low 0.971 | S. cerevisiae strains, strain wild type, active compounds read low 0.985

Source: PubChem BioAssay AID1159580 (chemical genetic matrix, 2015)
